PubChem BioAssay
For some assays here: Entries with a potency or affinity are not part of this list. Activity calls are given as the source filed them. Unless noted, no rule for the calls is given here.

How the values were obtained:
[1] = restoration of touch response, mutant HTT neurons – whole organism, C. elegans mechanosensory neurons, N-terminal huntingtin (AID 1599); conditions: C. elegans polyQ-huntingtin mechanosensory neurons, stronger effect = higher value
[2] = blockers of cytochrome c efflux from mitochondria – biochemical, purified mitochondria (AID 1603); conditions: stronger effect = lower value;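 also: mouse liver mitochondria challenged with calcium chloride; signal normalized to the plate average as 100%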
[3] = polyglutamine aggregate formation blockers (AID 1604); conditions: polyglutamine-induced protein aggregation inhibition assay; stronger effect = higher value; tested at 2.5 µM
[4] = glutamate transport activators, MN-1 cells, MN-1 cell line (AID 1612); conditions: MN-1 motor neuron cells, stronger effect = higher value;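 also: tested at 1 µM final; 0% = mean of DMSO vehicle wells on each plate; positive means more glutamate uptake than control and negative means less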
[5] = 75Q-TubH aggregate inhibition, S. cerevisiae, yeast (AID 1616); conditions: S. cerevisiae 75Q-TubH polyglutamine aggregation suppression; stronger effect = higher value
[6] = GFP-Q80 aggregate reduction, neuronal-like cells, cell-based, NGF-treated PC12, GFPQ80 (AID 1614); conditions: PC12 NGF-treated GFP-polyQ80 inclusion reduction;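 also: lower means fewer inclusions and 0 means no inclusions at all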
[7] = compounds altering circadian rhythm period length – cell-based, LOPAC library, luminescence reporter (AID 2774); conditions: circadian reporter cells, at 7 µM, actives lie on both sides;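 also: values are relative to mean of DMSO wells on each plate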
[8] = system: Hepatitis C virus NS3 helicase; assay: blockers of NS3h binding to ssDNA – biochemical, fluorescence polarization, LOPAC1280 library, primary screen (AID 687035; in the data active = inhibition above about 37%); conditions: Purified HCV NS3 helicase, Cy5-dT15 ssDNA binding fluorescence polarization; stronger effect = higher value; concentration not given here
[9] = compounds altering Cy5-DNA-NS3h complex signal – biochemical, LOPAC1280, artefact control for HCV NS3 helicase inhibitor project (AID 687037); conditions: Cy5-DNA-NS3h complex fluorescence interference counterscreen
[10] = blockers of cellular phospholipid synthesis – cell-based, LOPAC library, screen 4, primary screen (AID 1347384); conditions: animal cells, phospholipid biosynthesis inhibition screen; at 10 µM

| SMILES | rescue above control [1] | cytochrome c release ratio [2] | inhibition of aggregation [3] | glutamate uptake change [4] | aggregation suppression score [5] | inclusion score [6] | period change [7] | inhibition [8] | fluorescence ratio (interference) [9] | outcome [10] |
| --- | --- | --- | --- | --- | --- | --- | --- | --- | --- | --- |
| CC[C@@H](C(=O)[C@@H](C)[C@@H](O)[C@H](C)[C@@H]1O[C@@H]([C@@H](CC)C(=O)O)CC[C@@H]1C)[C@H]1OC2(C=C[C@@H](O)[C@]3(CC[C@@](C)([C@H]4CC[C@](O)(CC)[C@H](C)O4)O3)O2)[C@H](C)C[C@@H]1C (stereo partly specified) | -3.48 | 1.06 | 61.1% | -41.6% | 0.25 |  |  |  |  |  |
| CC(=O)OCC(=O)[C@@]1(O)[C@H](C)CC2C3CCC4=CC(=O)C=C[C@]4(C)[C@@]3(F)[C@@H](O)C[C@@]21C (stereo partly specified) | 1.81 | 1.17 | 69.4% | 20.3% | 1.32 | 2 |  |  |  |  |
| CC(=O)Oc1ccc2c(c1)CCC1C2CC[C@@]2(C)C1CC[C@@H]2OC(C)=O (stereo partly specified) | 6.23 | 1 | 65.2% | -3% | 0.34 |  |  |  |  |  |
| CC(C)CC(NC(=O)CCN)C(=O)O (stereo unspecified) | 6.33 | 1.04 | 57.6% | 14.1% | 1.32 | 2 |  |  |  |  |
| NC(Cc1ccc(F)cc1)C(=O)O (stereo unspecified) | 3.95 | 0.78 | 75% | 15.5% | 1.47 | 2 |  |  |  |  |
| C=C(C)[C@H]1CC=C(C(=O)O)CC1 | -1.74 | 0.96 | -3.17% | -7.46% | 0.107 | 2 |  |  |  |  |
| CC1CCC2(OC1)OC1CC3C4CC[C@H]5C[C@@H](O)CC[C@]5(C)C4CC(=O)[C@]3(C)C1C2C (stereo partly specified) | -2.31 | 1.08 | 27.8% | 2.67% | 1.27 | 2 |  |  |  |  |
| COc1ccc(-c2cc(=O)c3c(O)cc(O[C@@H]4O[C@H](CO[C@H]5O[C@H](C)[C@@H](O)[C@H](O)[C@@H]5O)[C@@H](O)[C@H](O)[C@H]4O)cc3o2)cc1O | -9.51 | 0.94 | 75% | 6.61% | 1.82 | 2 |  |  |  |  |
| CC(C)(C)NC[C@@H](O)COc1nsnc1N1CCOCC1 | -14.1 | 1.02 | -23.4% | 14.7% | 1.29 | 2 |  |  |  |  |
| C1CCN2C[C@H]3C[C@H](CN4CCCC[C@@H]34)[C@H]2C1 | -2.03 | 1.05 | 26.9% | 8.14% | 1.49 | 2 |  |  |  |  |
| CC(=O)[C@@]1(O)CCC2C3C=C(Cl)C4=CC(=O)[C@@H]5CC5[C@]4(C)C3CC[C@@]21C (stereo partly specified) | 12.8 | 1.45 | 9.8% | -5.81% | 0.681 | 2 |  |  |  |  |
| CC1=C2C(=CO[C@H](C)[C@H]2C)C(=O)C(C(=O)O)=C1O |  | 0.99 | 68.3% | 33.3% | 0.187 | 2 |  |  |  |  |
| C[N+]1(C)C2CC(OC(=O)[C@@H](CO)c3ccccc3)CC1C1OC12 (stereo partly specified) | -0.68 | 0.94 | 47.9% | -7.1% | 1.44 | 2 |  |  |  |  |
| CC1(C)C2CC[C@]3(C)C(C(=O)C=C4[C@@H]5C[C@@](C)(C(=O)O)CC[C@]5(C)CC[C@]43C)[C@@]2(C)CC[C@@H]1O (stereo partly specified) | 12 | 0.78 | 25.7% | -84.4% | 1.4 |  |  |  |  |  |
| CC1(C)C2CC[C@]3(C)C(C(=O)C=C4[C@H]5C[C@@](C)(C(=O)O)CC[C@]5(C)CC[C@]43C)[C@@]2(C)CC[C@@H]1O (stereo partly specified) | 0.7 | 1.2 | 25.5% | -60.4% | 0.949 | 2 |  |  |  |  |
| NC[C@H]1O[C@H](O[C@H]2C(O[C@@H]3O[C@H](CO)[C@@H](O)[C@H]3O)[C@@H](O)[C@H](N)C[C@@H]2N)[C@H](N)[C@@H](O)[C@@H]1O (stereo partly specified) | -3.87 | 0.95 | 51% | -16.8% | 0.969 | 2 |  |  |  |  |
| COC1=CC(C)[C@@H]2C[C@H]3OC(=O)C[C@H]4C(C)=C(OC)C(=O)C([C@@]34C)[C@@]2(C)C1=O (stereo partly specified) | -7.37 | 0.85 | -1.96% | 12.8% | 1.57 | 2 |  |  |  |  |
| CC[C@H](C)C(=O)O[C@H]1CCC=C2C=C[C@H](C)C(CCC3C[C@@H](O)CC(=O)O3)[C@H]21 (stereo partly specified) | -3.11 | 1.24 | 31.8% | 12.1% | 0.746 |  |  |  |  |  |
| CC(=O)O[C@@H]1CC2C(C)(C)C(=O)C=C[C@]2(C)C2CC[C@@]3(C)[C@H](c4ccoc4)OC(=O)[C@H]4O[C@]43[C@@]21C (stereo partly specified) | -3.01 | 1.1 | 36% | -11.6% | 0.57 | 2 |  |  |  |  |
| NC(COCc1ccccc1)C(=O)O (stereo unspecified) | 1.64 | 0.75 | 85.8% | 3.63% | 1.4 | 2 |  |  |  |  |
| CC(=O)N[C@@H]1[C@@H](C(O)[C@H](O)CO)O[C@](O)(C(=O)O)C[C@@H]1O (stereo partly specified) | -7.75 | 0.26 | -20.4% | 11.8% | 0.464 | 2 |  |  |  |  |
| CCCC(=O)Nc1ncnc2c1ncn2C1O[C@@H]2COP(=O)(O)O[C@H]2[C@H]1OC(=O)CCC (stereo partly specified) | 1.51 | 0.87 | 77.8% | 4.01% | 1.79 | 2 |  |  |  |  |
| COC(=O)C(N)CS (stereo unspecified) | -5.25 | 1.33 | 74.2% | 10.6% | 1.19 | 2 |  |  |  |  |
| Nc1ccn(C2O[C@H](CO)[C@@H](O)[C@H]2O)c(=O)n1 (stereo partly specified) | -6.6 | 1.18 | 63.9% | 6.93% | 1.06 | 2 |  |  |  |  |
| CC(C)Oc1ccc2c(=O)cc(-c3ccccc3)oc2c1 | 6.51 | 0.9 | 12.7% | -13.2% | 0.599 | 2 |  |  |  |  |
| COc1ccc([C@@H]2CC(=O)c3c(O)cc(O[C@@H]4O[C@H](CO[C@H]5O[C@@H](C)[C@H](O)[C@@H](O)[C@H]5O)[C@@H](O)[C@H](O)[C@H]4O)cc3O2)cc1O | -5.33 | 0.96 | 83.3% | 7.48% | 1.41 | 2 |  |  |  |  |
| O=C(O)C1CCCN(CCC=C(c2ccccc2)c2ccccc2)C1 (stereo unspecified) |  |  |  |  |  |  | 0.005 h (inactive) | -1% (inactive) | 0.9 (inactive) |  |
| COc1cccc(-c2cc(=O)c3ccccc3o2)c1N |  |  |  |  |  |  | -0.07 h (inactive) | -1% (inactive) | 1 (inactive) | inactive |
| O=Nc1c(-c2c(O)[nH]c3cc(Br)ccc23)[nH]c2ccccc12 |  |  |  |  |  |  |  | 2% (inactive) | 0.9 (inactive) | active |
